# From PMC11062922 (Nature Chemical Biology, 2023)
# Read-outs that look alike come from different tables or passages of the source.
# Assays:
# Conditions in all cases: read-out: apparent Kd, n = 1
# [1] = system: ERN1
# [2] = system: GAK
# [3] = system: IKBKE
# [4] = compound concentrations:100 nM and 1000 nM (sheet 'Lestaurtinib' of Supplementary Table 1),run:Lestaurtinib_02766_R1,Plate:MR027
# [5] = compound concentrations:100 nM and 1000 nM (sheet 'Lestaurtinib' of Supplementary Table 1),run:Lestaurtinib_02766_R2,Plate:MR027
# [6] = compound concentrations:100 nM and 1000 nM (sheet 'Lestaurtinib' of Supplementary Table 1),run:Lestaurtinib_02766_R3,Plate:MR027
# [7] = compound concentrations:100 nM and 1000 nM (sheet 'Lestaurtinib' of Supplementary Table 1),run:Lestaurtinib_02768_R1,Plate:MR028
# [8] = compound concentrations:100 nM and 1000 nM (sheet 'Lestaurtinib' of Supplementary Table 1),run:Lestaurtinib_02768_R2,Plate:MR028
# [9] = compound concentrations:100 nM and 1000 nM (sheet 'Lestaurtinib' of Supplementary Table 1),run:Lestaurtinib_02802_R1,Plate:MR029
# [10] = compound concentrations:100 nM and 1000 nM (sheet 'Lestaurtinib' of Supplementary Table 1),run:Lestaurtinib_02896_R3,Plate:MR030
# [11] = compound concentrations:100 nM and 1000 nM (sheet 'Lestaurtinib' of Supplementary Table 1),run:Lestaurtinib_03172_R2,Plate:MR031
# [12] = compound concentrations:100 nM and 1000 nM (sheet 'Lestaurtinib' of Supplementary Table 1),run:Lestaurtinib_03172_R3,Plate:MR031
# [13] = compound concentrations:100 nM and 1000 nM (sheet 'Lestaurtinib' of Supplementary Table 1),run:Lestaurtinib_02339_R1,Plate:MR001
# [14] = compound concentrations:100 nM and 1000 nM (sheet 'Lestaurtinib' of Supplementary Table 1),run:Lestaurtinib_02339_R2,Plate:MR001
substance,measurement,setting,value
Lestaurtinib,potency estimated from few doses,"[1]; compound concentrations:100 nM and 1000 nM (sheet 'Lestaurtinib' of Supplementary Table 1),run:Lestaurtinib_02765_R2,Plate:MR026",84.8 nM
same,potency estimated from few doses,"[1]; compound concentrations:100 nM and 1000 nM (sheet 'Lestaurtinib' of Supplementary Table 1),run:Lestaurtinib_02765_R3,Plate:MR026",113 nM
same,potency estimated from few doses,[1]; [4],29.6 nM
same,potency estimated from few doses,[1]; [5],54.9 nM
same,potency estimated from few doses,[1]; [6],73.5 nM
same,potency estimated from few doses,[1]; [7],51.4 nM
same,potency estimated from few doses,[1]; [8],55.4 nM
same,potency estimated from few doses,"[1]; compound concentrations:100 nM and 1000 nM (sheet 'Lestaurtinib' of Supplementary Table 1),run:Lestaurtinib_02795_R2,Plate:MR022",59.6 nM
same,potency estimated from few doses,[1]; [9],60.8 nM
same,potency estimated from few doses,"[1]; compound concentrations:100 nM and 1000 nM (sheet 'Lestaurtinib' of Supplementary Table 1),run:Lestaurtinib_02802_R3,Plate:MR029",176 nM
same,potency estimated from few doses,[1]; [10],48.9 nM
same,potency estimated from few doses,[1]; [11],68.4 nM
same,potency estimated from few doses,[1]; [12],71.8 nM
same,potency estimated from few doses,[2]; [13],681 nM
same,potency estimated from few doses,[2]; [14],515 nM
same,potency estimated from few doses,"[2]; compound concentrations:100 nM and 1000 nM (sheet 'Lestaurtinib' of Supplementary Table 1),run:Lestaurtinib_02339_R3,Plate:MR001",744 nM
same,potency estimated from few doses,"[2]; compound concentrations:100 nM and 1000 nM (sheet 'Lestaurtinib' of Supplementary Table 1),run:Lestaurtinib_02364_R2,Plate:MR002",838 nM
same,potency estimated from few doses,"[2]; compound concentrations:100 nM and 1000 nM (sheet 'Lestaurtinib' of Supplementary Table 1),run:Lestaurtinib_02364_R3,Plate:MR002",670 nM
same,potency estimated from few doses,"[2]; compound concentrations:100 nM and 1000 nM (sheet 'Lestaurtinib' of Supplementary Table 1),run:Lestaurtinib_02367_R1,Plate:MR003",703 nM
same,potency estimated from few doses,"[2]; compound concentrations:100 nM and 1000 nM (sheet 'Lestaurtinib' of Supplementary Table 1),run:Lestaurtinib_02367_R2,Plate:MR003",797 nM
same,potency estimated from few doses,"[2]; compound concentrations:100 nM and 1000 nM (sheet 'Lestaurtinib' of Supplementary Table 1),run:Lestaurtinib_02367_R3,Plate:MR003",731 nM
same,potency estimated from few doses,"[2]; compound concentrations:100 nM and 1000 nM (sheet 'Lestaurtinib' of Supplementary Table 1),run:Lestaurtinib_02381_R2,Plate:MR004",635 nM
same,potency estimated from few doses,"[2]; compound concentrations:100 nM and 1000 nM (sheet 'Lestaurtinib' of Supplementary Table 1),run:Lestaurtinib_02407_R1,Plate:MR005",718 nM
same,potency estimated from few doses,"[2]; compound concentrations:100 nM and 1000 nM (sheet 'Lestaurtinib' of Supplementary Table 1),run:Lestaurtinib_02407_R2,Plate:MR005",809 nM
same,potency estimated from few doses,"[2]; compound concentrations:100 nM and 1000 nM (sheet 'Lestaurtinib' of Supplementary Table 1),run:Lestaurtinib_02407_R3,Plate:MR005",702 nM
same,potency estimated from few doses,"[2]; compound concentrations:100 nM and 1000 nM (sheet 'Lestaurtinib' of Supplementary Table 1),run:Lestaurtinib_02422_R1,Plate:MR006",425 nM
same,potency estimated from few doses,"[2]; compound concentrations:100 nM and 1000 nM (sheet 'Lestaurtinib' of Supplementary Table 1),run:Lestaurtinib_02422_R2,Plate:MR006",9.54 nM
same,potency estimated from few doses,"[2]; compound concentrations:100 nM and 1000 nM (sheet 'Lestaurtinib' of Supplementary Table 1),run:Lestaurtinib_02422_R3,Plate:MR006",725 nM
same,potency estimated from few doses,"[2]; compound concentrations:100 nM and 1000 nM (sheet 'Lestaurtinib' of Supplementary Table 1),run:Lestaurtinib_02437_R1,Plate:MR007",654 nM
same,potency estimated from few doses,"[2]; compound concentrations:100 nM and 1000 nM (sheet 'Lestaurtinib' of Supplementary Table 1),run:Lestaurtinib_02437_R2,Plate:MR007",698 nM
same,potency estimated from few doses,"[2]; compound concentrations:100 nM and 1000 nM (sheet 'Lestaurtinib' of Supplementary Table 1),run:Lestaurtinib_02437_R3,Plate:MR007",58.5 nM
same,potency estimated from few doses,"[2]; compound concentrations:100 nM and 1000 nM (sheet 'Lestaurtinib' of Supplementary Table 1),run:Lestaurtinib_02438_R1,Plate:MR008",700 nM
same,potency estimated from few doses,"[2]; compound concentrations:100 nM and 1000 nM (sheet 'Lestaurtinib' of Supplementary Table 1),run:Lestaurtinib_02438_R2,Plate:MR008",667 nM
same,potency estimated from few doses,"[2]; compound concentrations:100 nM and 1000 nM (sheet 'Lestaurtinib' of Supplementary Table 1),run:Lestaurtinib_02438_R3,Plate:MR008",750 nM
same,potency estimated from few doses,"[2]; compound concentrations:100 nM and 1000 nM (sheet 'Lestaurtinib' of Supplementary Table 1),run:Lestaurtinib_02473_R3,Plate:MR010",59.2 nM
same,potency estimated from few doses,"[2]; compound concentrations:100 nM and 1000 nM (sheet 'Lestaurtinib' of Supplementary Table 1),run:Lestaurtinib_02482_R1,Plate:MR011",870 nM
same,potency estimated from few doses,"[2]; compound concentrations:100 nM and 1000 nM (sheet 'Lestaurtinib' of Supplementary Table 1),run:Lestaurtinib_02482_R2,Plate:MR011",804 nM
same,potency estimated from few doses,"[2]; compound concentrations:100 nM and 1000 nM (sheet 'Lestaurtinib' of Supplementary Table 1),run:Lestaurtinib_02482_R3,Plate:MR011",707 nM
same,potency estimated from few doses,"[2]; compound concentrations:100 nM and 1000 nM (sheet 'Lestaurtinib' of Supplementary Table 1),run:Lestaurtinib_02487_R2,Plate:MR012",783 nM
same,potency estimated from few doses,"[2]; compound concentrations:100 nM and 1000 nM (sheet 'Lestaurtinib' of Supplementary Table 1),run:Lestaurtinib_02496_R1,Plate:MR013",552 nM
same,potency estimated from few doses,"[2]; compound concentrations:100 nM and 1000 nM (sheet 'Lestaurtinib' of Supplementary Table 1),run:Lestaurtinib_02496_R2,Plate:MR013",507 nM
same,potency estimated from few doses,"[2]; compound concentrations:100 nM and 1000 nM (sheet 'Lestaurtinib' of Supplementary Table 1),run:Lestaurtinib_02496_R3,Plate:MR013",639 nM
same,potency estimated from few doses,"[2]; compound concentrations:100 nM and 1000 nM (sheet 'Lestaurtinib' of Supplementary Table 1),run:Lestaurtinib_02566_R1,Plate:MR014",580 nM
same,potency estimated from few doses,"[2]; compound concentrations:100 nM and 1000 nM (sheet 'Lestaurtinib' of Supplementary Table 1),run:Lestaurtinib_02566_R3,Plate:MR014",806 nM
same,potency estimated from few doses,"[2]; compound concentrations:100 nM and 1000 nM (sheet 'Lestaurtinib' of Supplementary Table 1),run:Lestaurtinib_02572_R1,Plate:MR015",486 nM
same,potency estimated from few doses,"[2]; compound concentrations:100 nM and 1000 nM (sheet 'Lestaurtinib' of Supplementary Table 1),run:Lestaurtinib_02572_R3,Plate:MR015",627 nM
same,potency estimated from few doses,"[2]; compound concentrations:100 nM and 1000 nM (sheet 'Lestaurtinib' of Supplementary Table 1),run:Lestaurtinib_02577_R1,Plate:MR016",484 nM
same,potency estimated from few doses,"[2]; compound concentrations:100 nM and 1000 nM (sheet 'Lestaurtinib' of Supplementary Table 1),run:Lestaurtinib_02577_R3,Plate:MR016",574 nM
same,potency estimated from few doses,"[2]; compound concentrations:100 nM and 1000 nM (sheet 'Lestaurtinib' of Supplementary Table 1),run:Lestaurtinib_02584_R1,Plate:MR017",641 nM
same,potency estimated from few doses,"[2]; compound concentrations:100 nM and 1000 nM (sheet 'Lestaurtinib' of Supplementary Table 1),run:Lestaurtinib_02584_R2,Plate:MR017",628 nM
same,potency estimated from few doses,"[2]; compound concentrations:100 nM and 1000 nM (sheet 'Lestaurtinib' of Supplementary Table 1),run:Lestaurtinib_02601_R1,Plate:MR018",786 nM
same,potency estimated from few doses,"[2]; compound concentrations:100 nM and 1000 nM (sheet 'Lestaurtinib' of Supplementary Table 1),run:Lestaurtinib_02601_R2,Plate:MR018",761 nM
same,potency estimated from few doses,"[2]; compound concentrations:100 nM and 1000 nM (sheet 'Lestaurtinib' of Supplementary Table 1),run:Lestaurtinib_02601_R3,Plate:MR018",56 nM
same,potency estimated from few doses,"[2]; compound concentrations:100 nM and 1000 nM (sheet 'Lestaurtinib' of Supplementary Table 1),run:Lestaurtinib_02606_R1,Plate:MR019",646 nM
same,potency estimated from few doses,"[2]; compound concentrations:100 nM and 1000 nM (sheet 'Lestaurtinib' of Supplementary Table 1),run:Lestaurtinib_02606_R2,Plate:MR019",729 nM
same,potency estimated from few doses,"[2]; compound concentrations:100 nM and 1000 nM (sheet 'Lestaurtinib' of Supplementary Table 1),run:Lestaurtinib_02624_R1,Plate:MR020",818 nM
same,potency estimated from few doses,"[2]; compound concentrations:100 nM and 1000 nM (sheet 'Lestaurtinib' of Supplementary Table 1),run:Lestaurtinib_02624_R2,Plate:MR020",627 nM
same,potency estimated from few doses,"[2]; compound concentrations:100 nM and 1000 nM (sheet 'Lestaurtinib' of Supplementary Table 1),run:Lestaurtinib_02624_R3,Plate:MR020",770 nM
same,potency estimated from few doses,"[2]; compound concentrations:100 nM and 1000 nM (sheet 'Lestaurtinib' of Supplementary Table 1),run:Lestaurtinib_02724_R1,Plate:MR021",577 nM
same,potency estimated from few doses,"[2]; compound concentrations:100 nM and 1000 nM (sheet 'Lestaurtinib' of Supplementary Table 1),run:Lestaurtinib_02724_R2,Plate:MR021",628 nM
same,potency estimated from few doses,"[2]; compound concentrations:100 nM and 1000 nM (sheet 'Lestaurtinib' of Supplementary Table 1),run:Lestaurtinib_02748_R1,Plate:MR024",455 nM
same,potency estimated from few doses,"[2]; compound concentrations:100 nM and 1000 nM (sheet 'Lestaurtinib' of Supplementary Table 1),run:Lestaurtinib_02748_R2,Plate:MR024",649 nM
same,potency estimated from few doses,"[2]; compound concentrations:100 nM and 1000 nM (sheet 'Lestaurtinib' of Supplementary Table 1),run:Lestaurtinib_02748_R3,Plate:MR024",731 nM
same,potency estimated from few doses,"[2]; compound concentrations:100 nM and 1000 nM (sheet 'Lestaurtinib' of Supplementary Table 1),run:Lestaurtinib_02752_R2,Plate:MR025",637 nM
same,potency estimated from few doses,"[2]; compound concentrations:100 nM and 1000 nM (sheet 'Lestaurtinib' of Supplementary Table 1),run:Lestaurtinib_02752_R3,Plate:MR025",696 nM
same,potency estimated from few doses,[2]; [4],591 nM
same,potency estimated from few doses,[2]; [5],36.2 nM
same,potency estimated from few doses,[2]; [6],762 nM
same,potency estimated from few doses,[2]; [7],728 nM
same,potency estimated from few doses,[2]; [8],752 nM
same,potency estimated from few doses,"[2]; compound concentrations:100 nM and 1000 nM (sheet 'Lestaurtinib' of Supplementary Table 1),run:Lestaurtinib_02795_R1,Plate:MR022",828 nM
same,potency estimated from few doses,[2]; [9],614 nM
same,potency estimated from few doses,"[2]; compound concentrations:100 nM and 1000 nM (sheet 'Lestaurtinib' of Supplementary Table 1),run:Lestaurtinib_02802_R2,Plate:MR029",635 nM
same,potency estimated from few doses,"[2]; compound concentrations:100 nM and 1000 nM (sheet 'Lestaurtinib' of Supplementary Table 1),run:Lestaurtinib_02896_R2,Plate:MR030",687 nM
same,potency estimated from few doses,[2]; [10],634 nM
same,potency estimated from few doses,"[2]; compound concentrations:100 nM and 1000 nM (sheet 'Lestaurtinib' of Supplementary Table 1),run:Lestaurtinib_03172_R1,Plate:MR031",665 nM
same,potency estimated from few doses,[2]; [11],786 nM
same,potency estimated from few doses,[2]; [12],687 nM
same,potency estimated from few doses,"[2]; compound concentrations:100 nM and 1000 nM (sheet 'Lestaurtinib' of Supplementary Table 1),run:Lestaurtinib_03252_R1,Plate:MR032",707 nM
same,potency estimated from few doses,"[2]; compound concentrations:100 nM and 1000 nM (sheet 'Lestaurtinib' of Supplementary Table 1),run:Lestaurtinib_03252_R2,Plate:MR032",29.5 nM
same,potency estimated from few doses,"[2]; compound concentrations:100 nM and 1000 nM (sheet 'Lestaurtinib' of Supplementary Table 1),run:Lestaurtinib_03260_R1,Plate:MR033",784 nM
same,potency estimated from few doses,"[2]; compound concentrations:100 nM and 1000 nM (sheet 'Lestaurtinib' of Supplementary Table 1),run:Lestaurtinib_03260_R2,Plate:MR033",821 nM
same,potency estimated from few doses,"[2]; compound concentrations:100 nM and 1000 nM (sheet 'Lestaurtinib' of Supplementary Table 1),run:Lestaurtinib_03260_R3,Plate:MR033",793 nM
same,potency estimated from few doses,[3]; [13],861 nM
same,potency estimated from few doses,[3]; [14],585 nM
